# C diff growth: inhibitors of Clostridium difficile growth. Clostridium difficile clinical isolate growth, OD600, 24 h; hits give low values. growth activity, negative = inhibition, % at 16 µg/mL (by protocol). AID 1259249. 86,000 compounds, 0.25% hits;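 active means mean growth activity at or below -80% and every replicate also at or below -80%; inconclusive means mean at or below -80% but some replicate above -80%; inactive means mean growth activity above -80%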;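 further: 0% = DMSO wells and -100% = levofloxacin 16 µg/mL wells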
# T cruzi growth-1: T. cruzi proliferation inhibition; T. cruzi beta-gal in NIH3T3, GalScreen luminescence, 90 h; inhibition, % at 8.34 µM; 77,000 compounds, 5.9% hits;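 active means mean inhibition above about 93%, with at least 55% of replicates each passing it, limit read from the data, passing the limit was not always enough; inconclusive means only one of those two conditions holds; inactive means neither condition holds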
# Pf Dd2 inh: P. falciparum Dd2 growth inhibition | 94,000 compounds, 2.3% hits | SYBR Green, 72 h; hits give low values | activity change, % at 10 µM | AID 1159554; in the data active means activity change below about -80%; inconclusive means no clear call, values can overlap the other calls
# T cruzi growth-2: inhibitors of T. cruzi proliferation; shares compounds with T cruzi growth-1; T. cruzi beta-gal in NIH3T3, GalScreen luminescence, 90 h; inhibition, % at 8.35 µM; 5,600 compounds, 72% hits; AID 651739;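 active means mean replicate inhibition above about 95% and at least 55% of replicates individually reaching it, limit read from the data; inconclusive means only one of the two criteria is met; inactive means neither criterion is met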
# T cruzi growth-3: inhibitors of T. cruzi proliferation | inhibition, % at 2.09 µM | T. cruzi beta-gal in NIH3T3, GalScreen luminescence, 90 h | 5,600 compounds, 21% hits | AID 651740 | shares compounds with T cruzi growth-1;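 active means mean inhibition above about 95%, with at least 55% of replicates also reaching it, limit read from the data; inconclusive means meets just one of the two conditions; inactive means meets neither condition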;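 further: plate controls were neutral control median for no effect and positive control median for full effect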
# NIH3T3 tox: kills mouse NIH/3T3 fibroblasts | shares compounds with T cruzi growth-1 | NIH/3T3 viability, CellTiter-Glo ATP luminescence, 90 h | cytotoxicity (signal decrease), % at 8.35 µM | 5,600 compounds, 14% hits;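 active means mean signal decrease across replicates above about 35% based on untreated-well scatter, with enough replicates individually passing, limit read from the data; inconclusive means no rule stated though some were filed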;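 further: 0% = median of neutral control wells and 100% = median of positive control wells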
# 3T3 cytotox 2: NIH/3T3 (mouse) viability loss; inhibition, % at 24.9 µM; NIH/3T3 viability, CellTiter-Glo ATP luminescence, 90 h; AID 651744; shares compounds with T cruzi growth-1; 5,600 compounds, 56% hits;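 active means mean loss of cell viability signal at or above a set limit, and enough replicates individually reaching it; inconclusive means meets only the mean limit or only the replicate share; inactive means meets neither condition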;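 further: 0% = median of neutral control wells and 100% = median of positive control wells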
# An asterisk follows results filed as active; ? = inconclusive; . = no result shown. The list is not random: actives were taken first. Their share in the collection is about 6.7%.
SMILES,C diff growth,T cruzi growth-1,Pf Dd2 inh,T cruzi growth-2,T cruzi growth-3,NIH3T3 tox,3T3 cytotox 2
CCC(=O)N(C)C[C@@H]1Oc2cc(C#CCC3CCCC3)ccc2S(=O)(=O)N([C@H](C)CO)C[C@@H]1C,4.0,105.4*,-55.3,107.0*,86.6,4.5,97.3*
O=C(C[C@H]1CC[C@@H]2[C@H](COC[C@H](O)CN2C(=O)Nc2cccc(Cl)c2)O1)N1CCCCC1,30.9,-62.3,1.7,.,.,.,.
C[C@@H]1CCCCO[C@@H](CN(C)CC2CCCCC2)[C@@H](C)CN([C@H](C)CO)C(=O)c2cc(NC(=O)Nc3cccc4ccccc34)ccc2O1,10.0,?,-32.6,105.3*,105.0*,18.4,36.3*
O=C(C[C@H]1C[C@H]2c3cc(NC(=O)Cc4ccncc4)ccc3O[C@H]2[C@H](CO)O1)NCc1cccc(F)c1,2.2,10.3,-41.0,.,.,.,.
Cc1ccc(S(=O)(=O)Nc2ccc3c(c2)C(=O)N([C@H](C)CO)C[C@@H](C)[C@H](CN(C)C(=O)Nc2cccc4ccccc24)OCCCC[C@@H](C)O3)cc1,-3.5,82.9,-67.2,.,.,.,.
COc1ccc2c3c(n(C)c2c1)[C@H](CO)N(Cc1cc(F)ccc1F)CC31CN(C(C)=O)C1,0.2,.,-76.9,.,.,.,.
Cc1ccccc1S(=O)(=O)N1C[C@@H](O)COC[C@@H]2O[C@@H](CC(=O)O)CC[C@H]21,9.3,-93.4,14.4,.,.,.,.
C[C@@H]1CN([C@@H](C)CO)C(=O)c2cc(NC(=O)CCCN(C)C)ccc2O[C@H]1CN(C)Cc1ccc(-c2ccccc2)cc1,-1.4,.,-43.0,.,.,.,.
C[C@@H]1CCCCO[C@H](CN(C)S(=O)(=O)c2ccc(Cl)cc2)[C@@H](C)CN([C@H](C)CO)C(=O)c2cc(NC(=O)C3CCCCC3)ccc2O1,0.3,36.5,-57.9,.,.,.,.
CCC(=O)N1CC2(C1)CN(Cc1cccc(Cl)c1)[C@@H](CO)c1c2c2ccc(OC)cc2n1C,11.6,.,-49.5,.,.,.,.
COc1ccccc1-c1ccc([C@@H]2[C@@H](CO)N(C(=O)C3CC3)[C@H]2C#N)cc1,9.5,105.4*,3.0,73.0,7.8,-21.3,6.7
Cc1ccc(-c2cnc3c(c2)C(=O)N([C@H](C)CO)C[C@@H](C)[C@@H](CN(C)C(=O)c2ccccc2)O3)cc1,-3.0,48.2,-63.0,.,.,.,.
CNC[C@H]1Oc2ccc(NS(=O)(=O)c3cccs3)cc2CC(=O)N([C@@H](C)CO)C[C@H]1C,4.9,33.4,4.0,.,.,.,.
Cc1ccc(S(=O)(=O)N(C)C[C@@H]2OCCCC[C@@H](C)Oc3ccc(NS(=O)(=O)c4cn(C)cn4)cc3C(=O)N([C@H](C)CO)C[C@@H]2C)cc1,1.4,47.5,35.5,.,.,.,.
C[C@H](CO)N1C[C@H](C)[C@@H](CN(C)CC2CCCCC2)Oc2ccc(NC(=O)Nc3ccccc3)cc2CC1=O,14.1,.,-68.8,.,.,.,.
C[C@@H]1CCCCO[C@H](CN(C)C(=O)Cc2ccccc2)[C@H](C)CN([C@H](C)CO)C(=O)c2cc(NC(=O)Nc3ccccc3)ccc2O1,.,103.0*,-83.7*,98.1*,15.7,-10.4,-14.6
C[C@H](CO)N1C[C@H](C)[C@H](CN(C)S(=O)(=O)c2ccsc2)OCc2ccccc2-c2c(n(C)c3ccccc23)C1=O,1.1,68.5,-71.1,.,.,.,.
CCCN(C)C[C@@H]1Oc2cc(C#Cc3ccccc3OC)ccc2S(=O)(=O)N([C@H](C)CO)C[C@@H]1C,10.7,96.7*,-84.2*,108.1*,81.3,21.0,107.2*
C[C@H](CO)N1C[C@H](C)[C@H](CN(C)S(=O)(=O)c2ccccc2)OCCCC[C@H](C)Oc2ccc(NC(=O)Cc3ccccc3)cc2C1=O,.,.,-5.4,.,.,.,.
C[C@@H]1CN([C@@H](C)CO)S(=O)(=O)c2ccc(C#Cc3ccc(F)cc3)cc2O[C@H]1CN(C)S(=O)(=O)c1ccc(F)cc1,2.9,115.1*,-67.8,103.3*,116.0*,?,55.3*
C[C@@H]1CN([C@H](C)CO)C(=O)Cc2cc(NC(=O)Nc3cccc4ccccc34)ccc2O[C@@H]1CN(C)Cc1ccc(Cl)c(Cl)c1,9.2,?,-9.8,107.8*,107.5*,44.4*,16.7
COc1ccccc1-c1ccc2c(c1)O[C@@H](CN(C)C(=O)c1ccccc1)[C@H](C)CN([C@@H](C)CO)S2(=O)=O,1.2,17.2,-43.5,.,.,.,.
COC(=O)C[C@H]1CC[C@@H]2[C@@H](COc3ccc(NC(=O)Nc4ccc(C#N)cc4)cc3C(=O)N2C)O1,-6.3,27.2,-4.5,.,.,.,.
C[C@@H]1CN([C@@H](C)CO)C(=O)c2cc(NS(=O)(=O)c3ccc(F)cc3)ccc2O[C@@H](C)CCCCO[C@H]1CN(C)C(=O)Nc1cccc2ccccc12,-7.8,100.4*,-85.8*,108.5*,33.4,-21.2,-16.3
Cc1ccc(S(=O)(=O)Nc2ccc3c(c2)C(=O)N([C@H](C)CO)C[C@H](C)[C@H](CN(C)C(=O)Nc2cccc4ccccc24)OCCCC[C@@H](C)O3)cc1,-3.8,62.1,-60.4,.,.,.,.
SMILES,C diff growth,T cruzi growth-1,Pf Dd2 inh,T cruzi growth-2,T cruzi growth-3,NIH3T3 tox,3T3 cytotox 2
C[C@H]1CCCCO[C@H](CN(C)C)[C@@H](C)CN([C@@H](C)CO)C(=O)c2cc(NC(=O)Nc3ccc(C(F)(F)F)cc3)ccc2O1,9.5,43.2,.,.,.,.,.
C[C@@H]1CN([C@H](C)CO)C(=O)c2cc(NS(C)(=O)=O)ccc2O[C@@H](C)CCCCO[C@H]1CN(C)Cc1ccccc1,0.1,58.1,20.5,.,.,.,.
OC[C@@H]1[C@@H](c2ccc(C#Cc3cccnc3)cc2)[C@@H]2CN(Cc3ccccc3F)CCCCN12,-2.6,112.1*,-63.0,102.7*,98.3*,35.9*,103.8*
O=C(C[C@H]1C[C@@H]2c3cc(NC(=O)c4cccnc4)ccc3O[C@@H]2[C@@H](CO)O1)NCc1ccc(Oc2ccccc2)cc1,-8.0,.,-76.7,.,.,.,.
O=C(Nc1cccc(Cl)c1)N1C[C@@H]2[C@H](c3ccccc31)[C@H](CO)N2C(=O)c1ccncc1,15.6,20.8,-8.2,.,.,.,.
COc1ccc(-c2ccccc2[C@H]2[C@@H](CO)N(C(=O)NC3CCCCC3)[C@H]2C#N)cc1,8.8,.,-9.8,.,.,.,.
C/C=C/c1ccc2c(c1)O[C@@H](CN(C)C(=O)Nc1ccc(C(F)(F)F)cc1)[C@H](C)CN([C@@H](C)CO)S2(=O)=O,11.5,108.3*,4.9,97.4*,?,26.0,102.1*
C[C@@H]1CN([C@H](C)CO)C(=O)c2cc(NS(=O)(=O)c3ccc(Cl)cc3)ccc2O[C@@H](C)CCCCO[C@@H]1CN(C)S(=O)(=O)c1ccc(Cl)cc1,2.2,?,-73.2,99.7*,112.0*,-13.0,?
C[C@H](CO)N1C[C@H](C)[C@@H](CN(C)S(=O)(=O)c2ccc(C#N)cc2)OCc2ccccc2-c2c(n(C)c3ccccc23)C1=O,.,?,-61.5,111.8*,71.4,14.0,18.6
C[C@H]1CN([C@@H](C)CO)C(=O)c2cccc(NC(=O)c3ccc(-c4nccs4)cc3)c2O[C@H]1CN(C)C(=O)Nc1ccccc1,3.7,-68.5,-10.3,.,.,.,.
CN1C(=O)c2cc(NC(=O)c3ccc(C(F)(F)F)cc3)ccc2OC[C@@H]2O[C@@H](CC(=O)NC3Cc4ccccc4C3)CC[C@H]21,36.4,99.8*,-12.2,105.8*,48.6,?,43.0*
O=C(C[C@@H]1C[C@H]2c3cc(NC(=O)c4ccc5c(c4)OCO5)ccc3O[C@H]2[C@H](CO)O1)NCc1ccc(Cl)cc1,4.6,73.9,-5.4,.,.,.,.

# Screening data (PubChem BioAssay)
